# Measured values: PubChem BioAssay (NCATS)
# Unmarked numbers belong to inactive results. Results filed as inconclusive are left out. Activity calls are given as the source filed them. Unless noted, calls follow the shape of the dose curve; as a rule, active = well fitted curve in either direction with a large enough effect (not every such curve was filed as active); inconclusive = small, poorly fitted or top-dose-only effect, or another doubt; inactive = flat fitted curve, though single readings scatter.
# Columns and labels:
# [1] = target: Lysosomal acid glucosylceramidase (Homo sapiens) (UniProt P04062); assay: Glucocerebrosidase-p2 (AID 348; in the data active = potency below about 10 µM; also: potency is read from the fitted curve at half-maximal effect); settings: purified GBA, blue fluorogenic substrate, 40 min
# Outline: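 Normal human glucocerebrosidase (0.2 nM) with blue fluorogenic substrate (80 uM final) in citrate/phosphate pH 5.9 with 10mM sodium taurocholate, 0.01% tween-20; 40 min RT, NaOH/glycine stop; fluorescence Ex 365/Em 440; AC50 from a titration from 0.6 nM upwards.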
# [2] = AP1 Signaling Pathway (AID 357); settings: ME-180 AP-1-bla reporter, EGF-induced, beta-lactamase ratio, 5 h; at 7.69 µM (top of the series) unless noted;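 also: ME-180 reporter cells stimulated with EGF at its EC50 level; % is scaled to controls: 0 for no effect and ±100 for the full control effect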
# Outline: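 Cells are seeded overnight, exposed to compound titrations and an EC50 level of EGF for 5 hours at 37 °C, then loaded with CCF4 dye for 2.5 hours. Beta-lactamase activity under the AP-1 element is read as a blue/green ratio.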
# [3] = target: Cytochrome P450 1A2 (Homo sapiens) (UniProt P05177); assay: p450-cyp1a2 (AID 410; calls by dose curve; also: potency is read from the fitted curve at half-maximal effect;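 as to activity change, negative = inhibition: -100% = full effect of reference inhibitor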); settings: recombinant CYP1A2, luciferin-ME demethylation, luminescence; series mostly up to 11.4 µM
# Outline: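 Luminescent demethylation readout: Luciferin-ME (100uM, equal to Km) turned over by 20nM CYP1A2 for 60 min at room temperature after NADPH regeneration addition, following 10 min compound preincubation. Normalization used 57 uM furafylline as full inhibition.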
# [4] = NFAT Signaling Pathway (AID 444); settings: Jurkat NFAT-bla M1, carbachol, beta-lactamase ratio, 5 h; at 7.69 µM (top of the series) unless noted;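 also: carbachol stimulus at about its EC50 of 1 µM final; % is scaled to controls: 0 for no effect and ±100 for the full control effect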
# Outline: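 Jurkat cells carrying an NFAT-driven β-lactamase reporter and co-transfected muscarinic M1 receptor were treated with compound plus carbachol (1 uM final, an EC50 level) for 5 h at 37 °C. CCF4 loading followed for 1 h at RT; 460/530 nm ratio gave %activity.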
# [5] = Stat Signaling Pathway (AID 446); settings: ME-180 SIE beta-lactamase reporter, IL-6 stimulated, 5 h; at 7.69 µM (top of the series) unless noted;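 also: ME-180 cervical cancer cells given 40 pM IL-6 alongside compound; SIE-controlled beta-lactamase reporter measured as 460/530 nm FRET emission ratio; % is scaled to controls: 0 for no effect and ±100 for the full control effect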
# Outline: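 Normalization used AC90 stimulation (300 pM IL-6) and AC90 inhibition (125 nM pan-JAK inhibitor at 40 pM IL-6). The underlying signal is SIE-driven beta-lactamase in ME-180 cells after 5 h IL-6 exposure with compound.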
# [6] = target: Glucocorticoid receptor (Homo sapiens) (UniProt P04150); assay: GR-GFP Redistribution (AID 450;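 active = compounds whose dose series gives a full or clear partial fitted curve of increased nuclear translocation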; also: potency is read from the fitted curve at half-maximal effect); settings: U2OS GR-GFP nuclear translocation, laser cytometry, 2 h
# [7] = target: Glucocorticoid receptor (Homo sapiens) (UniProt P04150); assay: GR-EFC Redistribution (AID 451; calls by dose curve; also: potency is read from the fitted curve at half-maximal effect); settings: CHO-K1 GR-EFC translocation, beta-gal luminescence, 2 h
# Outline: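 CHO-K1 cells stably expressing nuclear-localized β-gal enzyme acceptor and GR fused C-terminally to the enzyme donor fragment; ligand-driven nuclear translocation restores β-gal by complementation. Compounds titrated up to 46 uM final, 2 h at 37 °C; luminescence read.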
# [8] = target: Mitogen-activated protein kinase 10 (Mus musculus) (UniProt Q61831); assay: JNK3 AlphaScreen Assay (AID 530); settings: JNK3 lysate, c-Jun phosphorylation; series mostly up to 11.4 µM;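 also: kinase came from lysate of stimulated human HepG2 cells; signal reports phosphorylation of biotinylated GST-cJun 1-79 at Ser73 with 10 µM ATP; % is scaled to controls: 0 for no effect and ±100 for the full control effect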
# Outline: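 Phosphorylation of biotinylated GST-cJun(1-79) at Ser73 is measured by AlphaScreen proximity luminescence. Enzyme is JNK3 in HepG2 lysates activated with interleukin-1beta and tumor necrosis factor alpha; ATP is 10 uM final.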
# [9] = target: 3',5'-cyclic-AMP phosphodiesterase 4B (Homo sapiens) (UniProt Q07343); assay: qHTS Assay for Inhibitors of PDE-IV (AID 607; active = well fitted activation curve with a large enough effect in the main read-out, with a control signal flat, not every such curve was filed as active; also: % of control where 0% means no effect); settings: HEK293 ACTOne CNG channel cells, membrane potential fluorescence; series mostly up to 22.9 µM
# Outline: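 HEK293 ACTOne cells with CNG channel (1000/well), endogenous PDE4; membrane potential dye, compounds up to 22.9 uM final. Fluorescence Ex 535/Em 590; RO 20-1724 (100 uM final) as reference.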
# [10] = target: Cytochrome P450 2C9 (Homo sapiens) (UniProt P11712); assay: qHTS Assay for Inhibitors and Substrates of Cytochrome P450 2C9 (AID 883; active = well fitted curve in the direction sought with a large enough effect; an effect the other way counts as inactive or inconclusive; also: % is scaled to controls: 0 for no effect and ±100 for the full control effect; nearly all actives have a fitted effect of over 60% in size); settings: recombinant CYP2C9, luciferin-H luminescence, 60 min; series mostly up to 11.4 µM
# Outline: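 Human CYP2C9 (10nM) hydroxylated Luciferin-H (100uM, at its KM) to luciferin in 25mM KPO4. Compound was preincubated 10 min at 37C, then NADPH regeneration started a 60 min reaction at 37C. Luminescence was read after detection reagent, normalized to 57uM sulphaphenazole.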
# [11] = target: Cytochrome P450 3A4 (Homo sapiens) (UniProt P08684); assay: qHTS Assay for Inhibitors and Substrates of Cytochrome P450 3A4 (AID 884; active = well fitted curve in the direction sought with a large enough effect; an effect the other way counts as inactive or inconclusive; also: nearly all actives have a fitted effect of over 50% in size; also: potency is read from the fitted curve at half-maximal effect); settings: recombinant CYP3A4, Luciferin-PPXE luminescence; series mostly up to 57.1 µM
# Outline: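 Luminescent readout of luciferin produced by CYP3A4 (20 nM) dealkylation of Luciferin-PPXE, 25 uM (its KM). NADPH-driven reaction ran 60 min at RT after 10 min compound preincubation; data scaled to 57 uM ketoconazole as 100% inhibition.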
# [12] = target: Cytochrome P450 2D6 (Homo sapiens) (UniProt P10635); assay: qHTS Assay for Inhibitors and Substrates of Cytochrome P450 2D6 (AID 891; active = well fitted curve in the direction sought with a large enough effect; an effect the other way counts as inactive or inconclusive; also: nearly all actives have a fitted effect of over 60% in size; also: potency is read from the fitted curve at half-maximal effect); settings: recombinant CYP2D6, luciferin-ME EGE luminescence; series mostly up to 11.4 µM
# Outline: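 Luminescent read-out of luciferin formed by 5 nM human CYP2D6 demethylating 30 uM Luciferin-ME EGE (Km level) over 60 min at room temperature after NADPH regeneration addition. Data normalized to full inhibition by 1.43 uM quinidine.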
# [13] = target: Cytochrome P450 2C19 (Homo sapiens) (UniProt P33261); assay: qHTS Assay for Inhibitors and Substrates of Cytochrome P450 2C19 (AID 899; active = well fitted curve in the direction sought with a large enough effect; an effect the other way counts as inactive or inconclusive; also: nearly all actives have a fitted effect of over 60% in size; also: potency is read from the fitted curve at half-maximal effect); settings: recombinant CYP2C19, luciferin-H EGE luminescence; series mostly up to 11.4 µM
# Outline: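 Human CYP2C19 (5nM) with Luciferin-H EGE at 10uM (its KM) in 50mM KPO4 was preincubated with compound for 10 min at 37C. NADPH regeneration started a 60 min 37C reaction. Luciferin was read by luminescence, normalized to 57uM ketoconazole.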
# [14] = target: Cytochrome P450 3A4 (Homo sapiens) (UniProt P08684); assay: qHTS Assay for Activators of Cytochrome P450 3A4 (AID 885; active = well fitted curve in the direction sought with a large enough effect; an effect the other way counts as inactive or inconclusive; also: nearly all actives have a fitted effect of over 65% in size); settings: recombinant CYP3A4, Luciferin-PPXE luminescence, 60 min; series mostly up to 11.4 µM
# Outline: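 Human CYP3A4 dealkylates Luciferin-PPXE to luciferin, which luciferase detection converts to light. Substrate was at its KM (25uM), buffer 200mM KPO4, reaction 60 min at RT.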
# [15] = qHTS Assay for Identification of Small Molecule Agonists for Hypoxia Response Element Signaling Pathway (AID 914; active = well fitted activation curve with a large enough effect in the signal ratio, with a control signal flat, not every such curve was filed as active; the % refers to the signal ratio; also: % of control where 0% means no effect); settings: ME-180 (cervical carcinoma) HRE-bla reporter, beta-lactamase ratio, CoCl2, 17 h; activation: hits give high values
# Outline: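 HRE-bla ME-180 cells, overnight plating in Opti-MEM with 0.5% dialyzed FBS; cpd titration + EC50 CoCl2, 17 h, 37 degrees Celsius; CCF4 2.5 h RT; 460/530 nm ratio; AC50.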
# Cytochrome P450 3A4 (Homo sapiens), sequence (P08684 whole entry, looked up): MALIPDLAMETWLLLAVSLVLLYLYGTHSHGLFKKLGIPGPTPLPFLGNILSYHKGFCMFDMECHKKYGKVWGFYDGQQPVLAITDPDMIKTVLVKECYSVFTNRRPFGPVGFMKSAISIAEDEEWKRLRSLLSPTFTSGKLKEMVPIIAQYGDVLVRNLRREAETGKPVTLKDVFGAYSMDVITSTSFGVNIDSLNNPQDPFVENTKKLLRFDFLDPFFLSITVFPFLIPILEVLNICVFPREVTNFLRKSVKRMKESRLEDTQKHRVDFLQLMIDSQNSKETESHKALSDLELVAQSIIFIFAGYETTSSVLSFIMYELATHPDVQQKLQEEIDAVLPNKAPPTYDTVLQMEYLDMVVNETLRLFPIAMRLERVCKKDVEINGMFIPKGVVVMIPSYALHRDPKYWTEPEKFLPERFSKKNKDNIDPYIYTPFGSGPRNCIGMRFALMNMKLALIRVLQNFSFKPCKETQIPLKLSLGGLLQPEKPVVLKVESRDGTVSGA
# Lysosomal acid glucosylceramidase (Homo sapiens), sequence (P04062 whole entry, looked up): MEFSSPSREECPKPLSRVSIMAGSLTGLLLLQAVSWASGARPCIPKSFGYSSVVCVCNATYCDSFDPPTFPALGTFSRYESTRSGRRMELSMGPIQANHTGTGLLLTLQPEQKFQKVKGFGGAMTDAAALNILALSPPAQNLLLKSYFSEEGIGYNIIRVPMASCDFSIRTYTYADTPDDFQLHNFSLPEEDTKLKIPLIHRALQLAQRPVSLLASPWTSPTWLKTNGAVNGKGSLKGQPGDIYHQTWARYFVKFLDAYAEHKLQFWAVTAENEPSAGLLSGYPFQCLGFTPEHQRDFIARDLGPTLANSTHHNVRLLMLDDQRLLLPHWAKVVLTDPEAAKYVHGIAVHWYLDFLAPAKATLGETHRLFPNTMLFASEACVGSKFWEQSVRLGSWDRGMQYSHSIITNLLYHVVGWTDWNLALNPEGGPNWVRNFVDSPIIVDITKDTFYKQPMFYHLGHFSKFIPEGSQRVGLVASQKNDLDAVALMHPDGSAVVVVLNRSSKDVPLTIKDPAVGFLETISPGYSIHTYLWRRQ
# Cytochrome P450 2C9 (Homo sapiens), sequence (P11712 whole entry, looked up): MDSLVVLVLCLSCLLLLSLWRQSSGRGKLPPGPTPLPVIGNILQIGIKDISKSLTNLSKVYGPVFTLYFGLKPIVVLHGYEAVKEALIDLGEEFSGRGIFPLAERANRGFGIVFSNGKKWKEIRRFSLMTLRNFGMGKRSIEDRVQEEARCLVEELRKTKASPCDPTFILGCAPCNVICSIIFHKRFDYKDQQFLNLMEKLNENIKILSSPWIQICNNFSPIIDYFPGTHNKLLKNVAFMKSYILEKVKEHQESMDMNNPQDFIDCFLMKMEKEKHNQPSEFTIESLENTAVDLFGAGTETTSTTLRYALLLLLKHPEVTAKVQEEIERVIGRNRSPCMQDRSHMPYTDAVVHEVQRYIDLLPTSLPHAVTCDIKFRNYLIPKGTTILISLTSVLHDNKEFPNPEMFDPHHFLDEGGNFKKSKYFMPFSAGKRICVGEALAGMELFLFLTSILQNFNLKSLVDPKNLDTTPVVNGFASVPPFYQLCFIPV
# Cytochrome P450 2C19 (Homo sapiens), sequence (P33261 whole entry, looked up): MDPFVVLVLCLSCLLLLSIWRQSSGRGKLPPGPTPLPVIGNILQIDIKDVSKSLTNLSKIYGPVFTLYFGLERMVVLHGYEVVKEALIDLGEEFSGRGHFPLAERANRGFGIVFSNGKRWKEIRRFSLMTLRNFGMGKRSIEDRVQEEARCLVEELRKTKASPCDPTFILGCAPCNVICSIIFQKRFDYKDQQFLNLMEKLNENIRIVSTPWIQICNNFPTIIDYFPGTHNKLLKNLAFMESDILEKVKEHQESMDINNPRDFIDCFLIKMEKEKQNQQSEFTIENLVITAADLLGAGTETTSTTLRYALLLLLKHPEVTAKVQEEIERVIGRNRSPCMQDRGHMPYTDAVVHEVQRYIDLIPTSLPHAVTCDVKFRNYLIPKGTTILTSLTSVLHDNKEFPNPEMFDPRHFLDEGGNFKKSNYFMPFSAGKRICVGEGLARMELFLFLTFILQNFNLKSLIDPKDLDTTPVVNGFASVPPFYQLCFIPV
# 3',5'-cyclic-AMP phosphodiesterase 4B (Homo sapiens), sequence (Q07343 whole entry, looked up): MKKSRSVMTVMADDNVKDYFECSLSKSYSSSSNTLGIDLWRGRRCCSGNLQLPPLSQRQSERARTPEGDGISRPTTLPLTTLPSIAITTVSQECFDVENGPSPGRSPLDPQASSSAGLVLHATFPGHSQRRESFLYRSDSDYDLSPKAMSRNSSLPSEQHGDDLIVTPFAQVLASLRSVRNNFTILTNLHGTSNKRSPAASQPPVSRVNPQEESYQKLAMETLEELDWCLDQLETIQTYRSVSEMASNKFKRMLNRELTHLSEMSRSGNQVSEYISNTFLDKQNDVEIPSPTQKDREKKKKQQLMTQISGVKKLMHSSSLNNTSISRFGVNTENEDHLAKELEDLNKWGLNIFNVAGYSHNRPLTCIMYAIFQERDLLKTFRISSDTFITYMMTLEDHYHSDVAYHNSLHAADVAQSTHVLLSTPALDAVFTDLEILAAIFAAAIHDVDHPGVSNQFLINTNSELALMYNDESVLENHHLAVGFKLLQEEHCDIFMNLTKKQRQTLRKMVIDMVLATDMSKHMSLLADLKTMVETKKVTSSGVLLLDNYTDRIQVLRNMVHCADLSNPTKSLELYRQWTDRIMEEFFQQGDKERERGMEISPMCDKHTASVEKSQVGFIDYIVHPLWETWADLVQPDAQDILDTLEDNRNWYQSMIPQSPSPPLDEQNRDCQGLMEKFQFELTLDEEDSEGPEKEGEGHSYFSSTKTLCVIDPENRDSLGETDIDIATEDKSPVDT
# Glucocorticoid receptor (Homo sapiens), sequence (P04150 whole entry, looked up, the tested form may be a part): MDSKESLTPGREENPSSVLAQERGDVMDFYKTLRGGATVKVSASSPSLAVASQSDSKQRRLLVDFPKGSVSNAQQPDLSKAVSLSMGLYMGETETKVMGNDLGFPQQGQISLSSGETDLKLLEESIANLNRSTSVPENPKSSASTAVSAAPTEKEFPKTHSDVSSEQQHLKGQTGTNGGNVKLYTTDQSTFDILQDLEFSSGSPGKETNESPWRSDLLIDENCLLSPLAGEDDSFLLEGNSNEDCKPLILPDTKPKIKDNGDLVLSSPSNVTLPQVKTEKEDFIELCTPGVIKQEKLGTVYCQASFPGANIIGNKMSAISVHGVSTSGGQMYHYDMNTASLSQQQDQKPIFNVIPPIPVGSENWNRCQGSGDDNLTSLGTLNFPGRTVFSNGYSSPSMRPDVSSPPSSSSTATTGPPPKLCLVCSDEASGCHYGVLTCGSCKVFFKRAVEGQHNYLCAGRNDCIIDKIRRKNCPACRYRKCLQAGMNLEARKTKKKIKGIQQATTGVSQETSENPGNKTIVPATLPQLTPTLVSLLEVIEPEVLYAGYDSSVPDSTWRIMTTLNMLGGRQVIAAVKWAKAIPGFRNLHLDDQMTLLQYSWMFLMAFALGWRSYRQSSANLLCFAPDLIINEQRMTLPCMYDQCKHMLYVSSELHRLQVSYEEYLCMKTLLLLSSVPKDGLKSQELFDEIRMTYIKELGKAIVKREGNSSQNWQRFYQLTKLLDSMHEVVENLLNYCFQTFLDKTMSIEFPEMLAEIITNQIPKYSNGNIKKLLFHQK
# Cytochrome P450 2D6 (Homo sapiens), sequence (P10635 whole entry, looked up): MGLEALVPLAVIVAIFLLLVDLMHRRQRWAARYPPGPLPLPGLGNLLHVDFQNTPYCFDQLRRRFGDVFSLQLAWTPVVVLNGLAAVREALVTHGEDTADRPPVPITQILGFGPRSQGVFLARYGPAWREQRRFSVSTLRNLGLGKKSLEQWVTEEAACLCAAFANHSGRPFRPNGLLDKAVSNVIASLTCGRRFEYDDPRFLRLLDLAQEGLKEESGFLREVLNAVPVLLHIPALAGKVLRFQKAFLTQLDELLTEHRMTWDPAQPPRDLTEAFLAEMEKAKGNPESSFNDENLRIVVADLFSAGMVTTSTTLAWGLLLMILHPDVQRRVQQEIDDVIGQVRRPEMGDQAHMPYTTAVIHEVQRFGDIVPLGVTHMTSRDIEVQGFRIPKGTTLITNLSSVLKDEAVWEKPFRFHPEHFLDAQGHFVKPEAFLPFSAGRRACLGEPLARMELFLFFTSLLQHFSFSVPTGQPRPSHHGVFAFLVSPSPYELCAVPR
# Cytochrome P450 1A2 (Homo sapiens), sequence (P05177 whole entry, looked up): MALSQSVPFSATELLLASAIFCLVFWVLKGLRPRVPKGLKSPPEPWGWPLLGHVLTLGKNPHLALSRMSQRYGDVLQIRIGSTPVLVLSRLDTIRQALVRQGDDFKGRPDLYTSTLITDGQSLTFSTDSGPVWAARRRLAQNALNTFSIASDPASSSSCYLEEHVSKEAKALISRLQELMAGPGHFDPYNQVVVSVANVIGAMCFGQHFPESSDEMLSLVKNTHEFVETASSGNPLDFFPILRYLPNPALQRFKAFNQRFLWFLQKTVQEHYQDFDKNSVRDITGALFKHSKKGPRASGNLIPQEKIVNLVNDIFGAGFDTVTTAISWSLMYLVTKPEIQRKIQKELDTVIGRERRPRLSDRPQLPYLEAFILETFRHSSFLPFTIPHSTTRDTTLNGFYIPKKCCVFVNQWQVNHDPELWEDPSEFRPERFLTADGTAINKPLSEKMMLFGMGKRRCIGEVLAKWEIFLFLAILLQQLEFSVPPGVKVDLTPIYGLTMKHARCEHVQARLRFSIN
Structure (SMILES),Potency [1],"activity change, negative = inhibition [2]",Potency [3],"activity change, negative = inhibition [4]","activity, negative = inhibition [5]",Potency [6],Potency [7],Potency [8],Potency [9],Potency [10],"activity change, negative = inhibition [11]",Potency [12],"activity change, negative = inhibition [3]",Potency [13],Potency [14],Potency [11],activation [15]
O=C(O)CC(CC(=O)O)n1cccc1,> 11.4 µM,5.34%,inactive,8.97%,-7.74%,> 46 µM,> 9.22 µM,inactive,inactive,inactive,-36.6% [at 11.4 µM],inactive,–,–,–,–,–
CCCCC[C@@H](O)[C@@H]1C(=O)O[C@@H](C)[C@@H](O)\C=C/C=C\C=C/C=C\C=C(\C)[C@H](O)C[C@H](O)C[C@H](O)C[C@H](O)C[C@H](O)C[C@H](O)C[C@@H]1O,> 11.4 µM,-1.52%,–,-11.4%,11%,> 46 µM,> 9.22 µM,inactive,inactive,inactive,–,inactive,3.3% [at 2.29 µM],3.98 µM (active),–,–,–
N#CNC(N)=Nc1ccc(Cl)cc1,> 11.4 µM,5.32%,3.98 µM (active),2.31%,-1.86%,> 46 µM,> 9.22 µM,inactive,inactive,inactive,-49.7% [at 11.4 µM],inactive,–,inactive,–,–,–
Cc1cnc2cc(Cl)ccc2c1SCC(=O)O,> 11.4 µM,-8.88%,–,-0.25%,-11.6%,> 46 µM,> 9.22 µM,inactive,inactive,–,–,–,-2.3% [at 2.29 µM],–,inactive,–,–
CSC1(SC2=NCCN2)SC2(NCCN2)S1,> 11.4 µM,-0.329%,0.398 µM (active),-0.372%,5.32%,> 46 µM,> 9.22 µM,inactive,inactive,–,–,3.98 µM (active),–,–,inactive,1.26 µM (active),–
O=C(O)/C(=C\c1ccccc1)Cc1ccccc1,> 11.4 µM,-5.32%,inactive,3.67%,5.03%,> 46 µM,> 9.22 µM,inactive,inactive,–,30.2% [at 11.4 µM],–,–,–,–,–,–
C/C(=N/Nc1ccc2ccccc2n1)c1ccccc1O,> 11.4 µM,5.21%,1.58 µM (active),2.32%,7.92%,> 46 µM,> 9.22 µM,inactive,inactive,–,–,0.794 µM (active),–,–,inactive,3.16 µM (active),–
Cc1ccc(S(=O)(=O)Nc2cc(=O)[nH]c3c2CCC3)cc1,> 11.4 µM,6.25%,3.98 µM (active),9.14%,-3.68%,> 46 µM,> 9.22 µM,inactive,inactive,–,–,–,–,0.631 µM (active),inactive,3.16 µM (active),2.61%
CC(C)(C)C(=O)[C@H]([C@@H](c1ccccc1)N1CCOCC1)N1CCOCC1,> 11.4 µM,0.675%,inactive,16.7%,2.4%,> 46 µM,> 9.22 µM,inactive,inactive,–,–,–,–,–,inactive,2.51 µM (active),–
O=C(CSc1nc2ccc([N+](=O)[O-])cc2s1)c1ccc2ccccc2c1,> 11.4 µM,-4.94%,3.16 µM (active),9.35%,8.96%,> 46 µM,> 9.22 µM,inactive,inactive,–,–,–,–,–,inactive,–,–
N#CCCSC(=S)[C@H]1CCCC1=N,> 11.4 µM,13.5%,3.16 µM (active),-9.46%,-9.66%,> 46 µM,> 9.22 µM,inactive,inactive,–,–,–,–,–,inactive,–,–
Nc1ccc(S(=O)(=O)c2ccc(NC(=O)c3cccnc3)cc2)cc1,> 11.4 µM,-0.755%,–,12.7%,8.7%,> 46 µM,> 9.22 µM,inactive,inactive,–,–,–,-21.1% [at 2.29 µM],–,inactive,–,–
Nc1cccc(OCc2nc(N)nc(N)c2-c2ccc(Cl)cc2)c1,> 11.4 µM,6.37%,0.158 µM (active),-4.61%,6.21%,> 46 µM,> 9.22 µM,inactive,inactive,–,–,–,–,–,inactive,1.58 µM (active),–
